Laboratory results taken from PubChem BioAssay (NCI).
The panel holds about 83,000 compounds, 20% with a hit somewhere; the sample as a whole holds those more often.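 Values shown are percent growth following 48 h exposure of cells in 96-well plates to a single concentration of compound; below 10 was considered active.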 Activity calls are given as the source filed them.

What follows are compounds tested on HL-60(TB) leukemia (assay: NCI-60 one-dose screen, 48 h (100 = growth as untreated, 0 = no growth, -100 = all killed)). Conditions: 10 µM unless noted.
In the case of `N=C(N)c1ccc(-c2ccc(-c3ccccc3)o2)cc1`, the growth is reported as -62% (active).
For `COc1c(C(NC(=O)c2ccccc2)c2sccc2C)cc(Cl)c2cccnc12` (stereo unspecified), the growth was 96.1% (inactive).
With `O=C(CCN1CCCC1)Nc1ccc2c(NCCc3ccccc3)c3ccccc3nc2c1` the growth was -58% (active).
For `COc1ccc(/C=C2\N=C3Sc4cc(Cl)ccc4C(=O)N3C2=O)cc1`, the growth was 92.4% (inactive).
`COc1cc(/C=C2\CCCC3=C2NC(N)=NC3c2cc(OC)c(OC)c(OC)c2)cc(OC)c1OC` (stereo unspecified) was tested, and the growth was -7.5% (active).
With `c1ccc([Se]CCCN2CCN(CCC[Se]c3ccccc3)CC2)cc1` the growth was 105% (inactive).
For `COc1cc(C2C3=C(COC3=O)Nc3cc4c(cc32)OCO4)cc2c1OCO2` (stereo unspecified), the growth was -8.91% (active).
With `Cc1cc(C#Cc2ccccc2)ccc1-n1c(/C=C/c2ccc(F)cc2)nc2ccccc2c1=O` the growth was 34.3% (inactive).
`Clc1ccc(-c2cnc3nonc3n2)s1` was tested, and the growth was 29% (inactive).
In the case of `N#Cc1cccc(NC(=O)c2cc(-c3ccc(F)cc3F)ccc2O)c1`, the growth is reported as -19.1% (active).
For `O=C(CSc1nccc(Nc2ccc(S(=O)(=O)Nc3nccs3)cc2)n1)c1ccc(F)cc1`, the growth was 104% (inactive).
`CC(=O)NCCN` was tested, and the growth was 103% (inactive).
For `COC(=O)c1ccc(=O)oc1`, the growth was 96.2% (inactive).
In the case of `O=C(/C(=C(\C(=O)c1ccccc1)c1ccccc1)c1ccccc1)c1ccccc1`, the growth is reported as -1.48% (active).
For `Cc1cc(C(=O)/C=C/c2ccc[nH]2)ccc1-n1ccc(C(F)(F)F)n1`, the growth was -21% (active).
In the case of `COc1cc2oc(-c3cccc(C(=O)Nc4ccc5c(c4)OCO5)c3)cc(=O)c2c(O)c1OC`, the growth is reported as 94.3% (inactive).
